ELG1 repair inh: inhibitors of ELG1-dependent DNA repair in HEK293T cells. HEK293T ELG1-luciferase reporter, luminescence, 16 h; DNA damage induced by 5-fluorouridine. actives 2.3% (n = 330,000). Potency, µM (doses to about 46.1 µM), hits mostly inhibitors. AID 504467; also: nearly all actives have a fitted effect of over 55% in size
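5-Fluorouridine DNA damage + compound/DMSO, 2,000 cells/well, 16 h, 37 °C/5% CO2. ONE-Glo, 30 min RT, luminescence. Readout = decrease in reporter signal.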
KB-3-1 cytotox: KB-3-1 parental cell cytotoxicity; KB-3-1 viability, CellTiter-Glo ATP luminescence, 72 h; actives 1.4% (n = 400,000); Potency, µM (top dose mostly 46.1 µM), most hits filed as cytotoxic; also: nearly all actives have a fitted effect of over 60% in size
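Parental KB-3-1 adenocarcinoma cells in phenol-red-free DMEM with 10% FBS were pin-treated with compounds at several concentrations, incubated 72 h at 37 °C, and viability read by CellTiter-Glo luminescence; concentration-effect curves were fitted after normalization.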
KB-V1 MDR tox: kills drug-selected multidrug resistant KB-V1 cells | KB-V1 MDR cells viability, CellTiter-Glo, 72 h | Potency, µM (doses to about 46.1 µM), usual class: cytotoxic | actives 3.4% (n = 400,000) | AID 1347076; also: nearly all actives have a fitted effect of over 60% in size
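Following 72 h at 37 degrees C with compound, KB-V1 cell viability was read by CellTiter-Glo luminescence, medium being phenol-red-free DMEM plus 10% FBS; concentration-response parameters came from normalized, curve-fitted qHTS data.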
SW480 rereplic: inducers of DNA re-replication in SW480 colon cancer cells. Potency, µM (titrated, usually from 46.1 µM), hits mostly activators. actives 1.8% (n = 340,000). SW480 DNA re-replication, Hoechst DNA content imaging, 48 h; also: nearly all actives have a fitted effect of over 55% in size
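Compounds, transferred as 23 nL by pin tool, were incubated with cells for 48 hr; DNA content per nucleus was then quantified by Hoechst staining and fluorescence plate imaging.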
MCF10A rereplic: induces DNA re-replication in MCF 10a normal breast cells. MCF 10A DNA re-replication, Hoechst nuclear intensity, 48 h. Potency, µM (series often up to 46.1 µM), actives largely listed as activators. actives 2.9% (n = 350,000); also: nearly all actives have a fitted effect of over 50% in size
ELG1 FLuc counter: luciferase inhibition in cell-free luciferin readout for ELG1 hits; Potency, µM (titrated, usually from 46.1 µM), most hits filed as inhibitors; actives 3% (n = 350); shares compounds with ELG1 repair inh; cell-free firefly luciferase luminescence counter-screen, ViewLux
ELG1 Luc conf: inhibits ELG1-dependent DNA repair in HEK293T cells, confirmed. HEK293T ELG1-luciferase levels, luminescence; cells co-treated with 5-fluorouridine. actives 68% (n = 670). shares compounds with ELG1 repair inh. Potency, µM (titrated, usually from 46.1 µM), usual class: inhibitors. AID 624248; also: nearly all actives have a fitted effect of over 55% in size
ELG1-Luc MMS: MMS-stimulated human ELG1 repair inhibition, confirmed | shares compounds with ELG1 repair inh | HEK293T luciferase-tagged ELG1 level, MMS stimulated | Potency, µM (series often up to 46.1 µM), usual class: inhibitors | actives 53% (n = 670) | AID 624249; also: nearly all actives have a fitted effect of over 60% in size
ELG1 5FU viab: confirmation of ELG1 repair inhibitors: viability with 5FU. 670 tested, under 10 active. shares compounds with ELG1 repair inh. cell viability with 5-FU, ELG1-dependent repair. AID 624250. Potency, µM (series often up to 46.1 µM), usual class: cytotoxic;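 also: ELG1-luc HEK293T cells cotreated with 5-fluorouridine at 10 µM final; viability measured 16 h after compound addition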
ELG1 MMS viab: confirmation of ELG1 repair inhibitors: viability with MMS | Potency, µM (series often up to 46.1 µM), usual class: cytotoxic | Cell viability with MMS, ELG1-dependent DNA repair | shares compounds with ELG1 repair inh | actives 33% (n = 670);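 also: ELG1-luc HEK293T cells co-treated with 10 µM MMS; viability read 16 h after compound addition; nearly all actives have a fitted effect of over 60% in size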
ELG1 unstim viab: counter-screen for ELG1 repair inhibitors: unstimulated cell viability; shares compounds with ELG1 repair inh; cell viability counter-screen, unstimulated, luminescence; Potency, µM (highest dose often 45.9 µM), actives largely listed as cytotoxic; actives 8% (n = 900); AID 624252;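 also: compound exposure lasted 16 hours before reading; nearly all actives have a fitted effect of over 55% in size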
FLuc enzyme: firefly luciferase inhibition counter-screen. shares compounds with ELG1 repair inh. purified firefly luciferase, luminescence counter-screen. Potency, µM (titrated, usually from 57.5 µM), most hits filed as inhibitors. actives 10% (n = 350)
Each line names hits and unclear results; the compound was inactive in the other large screens (follow-up assays come after a bar, where shown). The list is not random: actives were taken first. Their share in the collection is about 8.1%. Calls follow the shape of the dose curve; as a rule, active = well fitted curve in the direction sought with a large enough effect; inconclusive = small, poorly fitted or top-dose-only effect, or another doubt; inactive = no such curve, though single readings can be large; an effect the other way counts as inactive or inconclusive.

Cc1cccc(-c2noc(CCC(=O)N3CCN(c4cc(C)ccc4C)CC3)n2)c1	ELG1 repair inh inconclusive, MCF10A rereplic inconclusive | ELG1 unstim viab inactive
CCC(=O)Nc1c(C)nn(-c2ccc(C)c(C)c2)c1C	ELG1 repair inh inconclusive
CC(=O)N1c2ccc(S(=O)(=O)NCCC(=O)NCc3ccc(N(C)C)cc3)cc2CC1C (configuration not stated)	ELG1 repair inh 4.6µM, SW480 rereplic inconclusive, MCF10A rereplic inconclusive | ELG1 Luc conf 13µM | ELG1-Luc MMS inactive | ELG1 5FU viab inconclusive | ELG1 MMS viab inactive | ELG1 unstim viab inactive
CN(C)c1cccc(C(=O)NC2CCCCCC2)c1	ELG1 repair inh inconclusive
CCC(C)NC(=O)c1ccc2nc(-c3ccc(OC)c(OC)c3)c(-c3ccc(OC)c(OC)c3)nc2c1 (configuration not stated)	ELG1 repair inh 0.52µM, SW480 rereplic inconclusive, MCF10A rereplic 15µM | ELG1 FLuc counter inactive | ELG1 Luc conf 1.6µM | ELG1-Luc MMS inactive | ELG1 5FU viab inconclusive | ELG1 MMS viab inactive | ELG1 unstim viab inconclusive | FLuc enzyme inactive
O=C1/C(=C/c2ccc(O)c(O)c2)Oc2ccccc21	none (no result: ELG1 repair inh, KB-3-1 cytotox, KB-V1 MDR tox, SW480 rereplic, MCF10A rereplic) | ELG1 unstim viab inactive
CN=C1SC(CC(=O)Nc2ccccc2F)C(=O)N1/N=C/c1ccc(O)c(OC)c1 (configuration not stated)	ELG1 repair inh 2.9µM, MCF10A rereplic inconclusive | ELG1 Luc conf 14µM | ELG1-Luc MMS inactive | ELG1 5FU viab inconclusive | ELG1 MMS viab inactive | ELG1 unstim viab inconclusive
Cn1nc(NC(=O)C(F)(F)F)c2ncc(-c3ccc(Cl)cc3)nc21	ELG1 repair inh inconclusive, KB-3-1 cytotox inconclusive
CCOC(=O)CC1(CCc2ccccc2)Oc2ccccc2O1	none (no result: ELG1 repair inh, SW480 rereplic, MCF10A rereplic)
COc1cc(C(=O)OCCc2cc3ccccc3c(=O)o2)cc(OC)c1OC	ELG1 repair inh inconclusive, KB-3-1 cytotox 4.6µM, KB-V1 MDR tox inconclusive, SW480 rereplic 8.2µM, MCF10A rereplic 15µM | ELG1 Luc conf 4.4µM | ELG1-Luc MMS inconclusive | ELG1 5FU viab inconclusive | ELG1 MMS viab inconclusive | ELG1 unstim viab inconclusive
O=[N+]([O-])c1cnccc1Nc1cccc(F)c1	none
O=C(Nc1ccc(Cl)cc1)C1C2CCC3C(CCC21)C3(Cl)Cl (configuration not stated)	MCF10A rereplic inconclusive
Cc1csc(SCC(=O)Nc2cccc3nsnc23)n1	ELG1 repair inh 2.6µM, KB-V1 MDR tox inconclusive | ELG1 Luc conf 2.8µM | ELG1-Luc MMS inconclusive | ELG1 5FU viab inactive | ELG1 MMS viab inactive | ELG1 unstim viab inactive
COc1ccc(CCN2C(=O)C3C4C=CC(C3C2=O)C2C(=O)N(CCc3ccc(OC)c(OC)c3)C(=O)C42)cc1OC (configuration not stated)	ELG1 repair inh 3.3µM, KB-3-1 cytotox inconclusive | ELG1 Luc conf inconclusive | ELG1-Luc MMS 6.3µM | ELG1 5FU viab inactive | ELG1 MMS viab 5µM | ELG1 unstim viab inconclusive
Cc1ccc(S(=O)(=O)Nc2ccc(Br)cc2C(NCC(=O)O)c2ccccc2)cc1 (configuration not stated)	KB-V1 MDR tox inconclusive, MCF10A rereplic inconclusive
Cc1ccc2nsnc2c1S(=O)(=O)N(Cc1cc2cccc(C)c2[nH]c1=O)CC1CCCO1 (configuration not stated)	ELG1 repair inh 2.3µM, KB-V1 MDR tox inconclusive | ELG1 Luc conf inconclusive | ELG1-Luc MMS 7.9µM | ELG1 5FU viab inactive | ELG1 MMS viab inactive | ELG1 unstim viab inconclusive
CC(NC(=O)C1CCCC1)C1CC2CCC1C2 (configuration not stated)	ELG1 repair inh 4.1µM | ELG1 Luc conf inactive | ELG1-Luc MMS inconclusive | ELG1 5FU viab inactive | ELG1 MMS viab inactive | ELG1 unstim viab inactive
COc1cc2c(C(=O)Nc3ccccc3F)cn(C)c(=O)c2cc1OC	none | ELG1 FLuc counter inactive | ELG1 Luc conf 18µM | ELG1-Luc MMS inactive | ELG1 5FU viab inconclusive | ELG1 MMS viab inconclusive | ELG1 unstim viab inactive | FLuc enzyme inactive
CCOC(=O)c1c(NC(=O)C[n+]2ccc(N(C)C)cc2)sc(C)c1C	ELG1 repair inh 4.1µM, KB-3-1 cytotox inconclusive | ELG1 Luc conf inactive | ELG1-Luc MMS inactive | ELG1 5FU viab inactive | ELG1 MMS viab inactive | ELG1 unstim viab inconclusive
COc1ccc(NC(=O)C2CCCN(C(=O)Nc3ccc(F)cc3)C2)cc1OC (configuration not stated)	KB-3-1 cytotox inconclusive
O=C(CN1C(=O)S/C(=C\c2ccccc2Cl)C1=O)NCCCn1ccnc1	ELG1 repair inh inconclusive
COc1ccccc1/C=N/NC(=O)c1ccc(NC(=O)c2cccc([N+](=O)[O-])c2)cc1	none (no result: KB-3-1 cytotox, KB-V1 MDR tox, SW480 rereplic, MCF10A rereplic)
Cc1cc(C(=O)Nc2ccc(Br)cn2)sc1C	ELG1 repair inh inconclusive | ELG1 unstim viab inconclusive
CCOP(=O)(OCC)C(Nc1ccccc1)c1ccc2c(c1)OCO2 (configuration not stated)	ELG1 repair inh inconclusive, KB-V1 MDR tox inconclusive
COc1ccccc1/C=C/c1nc2ccccc2s1	none (no result: ELG1 repair inh, SW480 rereplic, MCF10A rereplic) | ELG1 unstim viab inactive
C=CCOc1ccc(-c2nc3c(c(=O)[nH]c(=O)n3CCC)n2CCCC)cc1	none
O=C(Nc1ccc(F)cc1)c1ccc2c(=O)n(CC3CCCO3)c(=S)[nH]c2c1 (configuration not stated)	ELG1 repair inh 4.1µM, MCF10A rereplic inconclusive | ELG1 Luc conf 5.6µM | ELG1-Luc MMS 22µM | ELG1 5FU viab inconclusive | ELG1 MMS viab inconclusive | ELG1 unstim viab inactive
CCCCn1c(=O)[nH]c(=O)c2c1nc(CN1C(=O)c3ccccc3S1(=O)=O)n2CCC	ELG1 repair inh inconclusive
C[C@@H]1CN([C@H](C)CO)C(=O)CCCn2cc(nn2)CO[C@H]1CN(C)C(=O)Nc1ccc(F)cc1	none (no result: ELG1 repair inh, SW480 rereplic, MCF10A rereplic)

Screening results (PubChem)
